TRHR enhancer = qHTS for Small Molecule Agonists and Allosteric Enhancers of Human TRH Receptor: Primary Screen for Enhancers. AID 493056, 2011. Thyrotropin-releasing hormone receptor (Homo sapiens), P34981. enhancement, % at 2 µM. 0.66% of 360,000 active. TRHR cells, fluo-8 calcium fluorescence, EC20 TRH enhancement; in the data active = enhancement above about 30%
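TRHR-expressing cells loaded with fluo-8 calcium dye were read kinetically (ex 480/em 530) during compound addition, then stimulated with an EC20 of TRH (10 nM final). Enhancement of the Gq-mediated intracellular calcium response was scored.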
D1 antagonist = Antagonist of Human D 1 Dopamine Receptor: qHTS | HEK293 TREx D1 cells, calcium flux, dopamine EC80; hits give low values | activity change, negative = inhibition, % at 10 µM | 3.2% of 360,000 active | AID 504652, 2011; in the data active = activity change below about -30%
Target sequence (P21728 whole entry, looked up): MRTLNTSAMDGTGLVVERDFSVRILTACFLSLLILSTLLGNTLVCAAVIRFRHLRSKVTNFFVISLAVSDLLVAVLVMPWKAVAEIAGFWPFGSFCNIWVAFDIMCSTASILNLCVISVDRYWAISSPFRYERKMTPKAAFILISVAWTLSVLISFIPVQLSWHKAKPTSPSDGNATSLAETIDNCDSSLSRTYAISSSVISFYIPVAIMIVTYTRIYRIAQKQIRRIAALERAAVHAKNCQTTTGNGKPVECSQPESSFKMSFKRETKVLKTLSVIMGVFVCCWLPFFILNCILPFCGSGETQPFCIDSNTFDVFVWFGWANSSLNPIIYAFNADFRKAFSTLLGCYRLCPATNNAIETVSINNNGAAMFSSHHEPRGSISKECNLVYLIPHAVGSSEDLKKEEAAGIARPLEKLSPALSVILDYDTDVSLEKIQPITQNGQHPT
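Cells carrying a force-coupled, tetracycline-inducible human D1 receptor report calcium flux. Each well gets a 10 s baseline, compound with 180 s monitoring, then an EC80 dopamine stimulus with a second 180 s kinetic read.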
D1 PAM = Potentiators of Human D1 Dopamine Receptor: qHTS; AID 504651, 2011; D(1A) dopamine receptor (Homo sapiens), P21728; potentiation, % at 10 µM; 0.036% of 360,000 active; HEK293 TREx D1 cells, calcium flux, dopamine EC20 potentiation; in the data active = potentiation above about 30%
TRHR ag = qHTS for Small Molecule Agonists and Allosteric Enhancers of Human TRH Receptor: Primary Screen for Agonists; Thyrotropin-releasing hormone receptor (Homo sapiens), P34981; TRHR cells, calcium flux fluo-8, FDSS agonist mode; activation, % at 2 µM; 0.18% of 360,000 active
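In this calcium-flux screen, cells bearing human TRHR are dye-loaded with fluo-8, baselined for 10 cycles, then exposed to library compounds; positive kinetic calcium responses during the agonist phase mark hits, with TRH as control.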
D1 agonist = Allosteric Agonists of the Human D1 Dopamine Receptor: qHTS. D(1A) dopamine receptor (Homo sapiens), P21728. HEK293 T-REx D1 cells, calcium flux, agonist mode. activation, % at 2 µM. 1% of 360,000 active
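Agonism was scored from calcium flux recorded over 180 s (1 read/s) after pintool compound addition, following a 10-cycle baseline. Cells were inducible force-coupled HEK293 TREx D1, plated overnight at 30 C and loaded with no-wash calcium dye.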
Epigenetic reg = Quantitative High-Throughput Screen for Regulators of Epigenetic Control; murine LDR cells, GFP reporter derepression, 30 h; Potency, µM (highest dose often 53.9 µM), usual class: activators; 0.2% of 280,000 active; AID 1865, 2009; active = well fitted activation curve with a large enough effect; also: nearly all actives have a fitted effect of over 60% in size
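Murine LDR cells bearing a silenced CMV-driven GFP reporter were exposed to compound for 30 h at 37 C. After PBS washes, GFP-positive cells (20-120 um objects) counted by laser-scanning microplate cytometry.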
A number is an active result; 0 = inactive; ? = inconclusive; - = not tested or not shown; [ ] = dose if it differs, or a comment. Hits are enriched below; roughly 4.6% of the tested compounds scored in any of these assays. Rule as the data show it, unless noted: active = activation above about 30%; inactive = the rest.

SMILES | TRHR enhancer | D1 antagonist | D1 PAM | TRHR ag | D1 agonist | Epigenetic reg
COc1ccc(S(=O)(=O)NCCc2csc(-c3cccc(F)c3)n2)cc1OC | 0 | 0 | 0 | 0 | 0 | 0
O=S(=O)(NCCc1csc2nc(-c3ccc(Cl)cc3)nn12)c1ccc(Oc2ccccc2)cc1 | 0 | - | 0 | 0 | 0 | 0
COc1ccc(CCNC(=S)NC2CCN(Cc3ccccc3)CC2)cc1 | 0 | 0 | 0 | 0 | 41.7 | 0
COc1ccccc1S(=O)(=O)Cc1ccc(C(=O)NCC2CCCO2)o1 (centres undefined) | 0 | -35.8 | 0 | 0 | 0 | 0
CCOC(=O)c1ccc(CN(Cc2ccc(F)cc2)S(=O)(=O)c2ccc(F)c(C(=O)Nc3cc(Cl)ccc3OC)c2)cc1 | 0 | 0 | 0 | 0 | 0 | 0
CCN(CC)S(=O)(=O)c1ccc(NC(=O)NCc2noc3ccc(C)cc23)cc1 | 0 | 0 | 0 | 0 | 0 | 0
CCOc1ccccc1NC(=O)NC1CCCc2ccccc21 (centres undefined) | 0 | -33 | 0 | 0 | 0 | -
Cc1ccc(C(c2sc3nc(-c4ccco4)nn3c2O)N2CCCC2)cc1 (centres undefined) | 0 | - | 0 | 0 | 0 | 0
COc1ccc(C(=O)n2nc(-c3ccco3)nc2N)cc1OC | 0 | 0 | 0 | 0 | 0 | 0
CCOC(=O)c1ccc(NC(=S)Nc2ccc(C)cc2)cc1 | 0 | 0 | 0 | 0 | 0 | 0
COc1ccc(F)cc1S(=O)(=O)NCC(c1ccco1)S(=O)(=O)c1cccs1 (centres undefined) | 0 | - | 0 | 0 | 0 | 0
CCOC(=O)C1CCN(S(=O)(=O)c2ccc(NC(=O)c3ccco3)cc2)CC1 | 0 | -33 | 0 | 0 | 0 | -
COc1ccc(-n2cc(CNC3CCN(C)CC3)c(-c3cccc(F)c3)n2)cc1 | 0 | 0 | 0 | 0 | 46.2 | 0
Cc1noc(C)c1-c1ccc2ncnc(N(C)Cc3ccco3)c2c1 | - | - | - | - | - | 0
CCn1ncc(CN2CCC(C(=O)Nc3cccc(-c4cccc(F)c4)c3)CC2)c1C | 0 | 0 | 0 | 0 | 0 | -
Cc1cc(C)n(-c2ccc(C(=O)Nc3cccc([N+](=O)[O-])c3)cc2)n1 | 0 | -35.6 | 0 | 0 | 0 | 0
O=C(O)CC(NS(=O)(=O)c1ccc(Cl)s1)c1ccccc1 (centres undefined) | 0 | 0 | 0 | 0 | 0 | 0
Cc1ccc(S(=O)(=O)c2cn(CC(=O)Nc3ccccc3)c3cc4c(cc3c2=O)OCO4)cc1 | 0 | 0 | 0 | 0 | 0 | 0
COc1cc(NC(=O)c2ccc3c(c2)OCO3)c2ncccc2c1 | 0 | -31 | 0 | 0 | 0 | 0
CCCCCOc1ccc(Br)cc1CSC(=N)N | 0 | 0 | 0 | 0 | 30.2 | 0
Cc1cc(C)cc(Nc2cc(C)nc3nc(-c4ccco4)nn23)c1 | 0 | -39.4 | 0 | 0 | 0 | 0
COc1cc2oc(-c3ccccc3)cc(=O)c2cc1OC | - | - | - | - | - | 0
OCC(O)C(O)C(O)C(O)C1NCCS1 (centres undefined) | 0 | 0 | 0 | 0 | 0 | 0
COc1ccc(OC)c(CN2CCC(CNC(=O)Nc3cccc(Cl)c3)CC2)c1 | 0 | 0 | 0 | 0 | 0 | ?
COc1cccc(NC(=O)N(Cc2cc3cc(C)cc(C)c3[nH]c2=O)CC2COCCO2)c1 (centres undefined) | 0 | -31.7 | 0 | 0 | 0 | 0
SMILES | TRHR enhancer | D1 antagonist | D1 PAM | TRHR ag | D1 agonist | Epigenetic reg
Oc1[nH]c2ccccc2c1N=Nc1ccccc1 | 0 | 0 | 0 | 0 | 0 | ?
COc1ccc(C(=O)NC(=S)N(C)Cc2ccccc2)cc1Br | 0 | 0 | 0 | 0 | 0 | 0
CCOC(=O)c1c(NC(=O)CN2CCN(C(=O)c3ccco3)CC2)sc(C)c1C | 0 | -32 | 0 | 0 | 126 | -
CCn1nc(C)c(CNC(=O)c2cc(COc3ccccc3SC)on2)c1C | 0 | -48.8 | 0 | 0 | 0 | -
COc1ccc(C(=O)COC(=O)CCN2C(=O)C3CC=CCC3C2=O)c(OC)c1 (centres undefined) | 0 | 0 | 0 | 0 | 0 | -
Cc1ccc(NC(=O)C2CCCN(S(=O)(=O)c3c(C)n[nH]c3C)C2)cc1Cl (centres undefined) | 0 | 0 | 0 | 0 | 36 | 0
COc1ccc(C2/C(=C(/O)c3ccc(C)cc3)C(=O)C(=O)N2CCCN2CCOCC2)cc1 (centres undefined) | 0 | 0 | 37 | 0 | 0 | -
COC(=O)CN1C(=O)C(C)=C(c2ccc(C)cc2)S1(=O)=O | 0 | -36 | 0 | 0 | 0 | 0
Cc1ccc(O)c(NC(=O)c2cc(-c3ccccc3O)no2)c1 | 0 | -31 | 0 | 0 | 0 | 0
CCCCOc1cccc(C(=O)Nc2cccc(-c3nc4ncccc4o3)c2C)c1 | 43 | 0 | 0 | 0 | 0 | 0
Cc1ccc2nc(Cl)c(CNCc3ccccc3)cc2c1 | 0 | -35.4 | 0 | 0 | 0 | 0
COCc1cc(C)nc(SCc2ccc(Cl)cc2)c1C#N | 0 | -32 | 0 | 0 | 36 | -
O=C(Oc1ccc(Cl)cc1)N1CCOCC1 | 0 | 0 | 0 | 0 | 0 | -
Cc1c(C(=O)Nc2ccc(F)c(C(F)(F)F)c2)sc2nc(-c3ccccc3)cn12 | 0 | 0 | 0 | 0 | 0 | 0
O=C(O)c1cccc(NC(=O)c2ccccc2NC(=O)c2ccccc2F)c1 | 0 | 0 | 0 | 0 | 0 | -
COc1ccc(CN(C)c2ccc(-c3nc(C)no3)cc2[N+](=O)[O-])cc1 | 0 | 0 | 0 | 0 | 0 | 0
O=C(CCC(=O)N1CCOc2ccc(Cl)cc21)NCCCN1CCN(c2ccccc2F)CC1 | 0 | -42.0 | 0 | 0 | 0 | -
O=C1CC(c2cccc(O)c2)Oc2ccccc21 (centres undefined) | 0 | -31.6 | 0 | 0 | 0 | -
CC(=O)c1ccc(C(=O)N(Cc2cccnc2)c2nc3c(C)c(C)ccc3s2)cc1 | 0 | - | 0 | 0 | 0 | 0
Cc1ccc(OCc2nc(C#N)c(NCCCn3ccnc3)o2)cc1 | 0 | 0 | 0 | 0 | 0 | 0
CC(OC(=O)c1cnccn1)C(=O)Nc1nc(-c2cccc([N+](=O)[O-])c2)cs1 (centres undefined) | 0 | -31.6 | 0 | 0 | 0 | -
COc1cccc(C2Nc3ccccc3NC3=C2C(=O)CC(C)(C)C3)c1OC (centres undefined) | 35 | 0 | 0 | 0 | 0 | -
COc1ccc(C(=O)C2CCN(C(=O)c3ccc(F)cc3)CC2)cc1 | 0 | 0 | 0 | 0 | 0 | -

Compound activity: PubChem BioAssay, National Center for Advancing Translational Sciences (NCATS)
